14 compounds from PubChem BioAssay (NCI) can be followed below.

The panel holds about 83,000 compounds, 20% with a hit somewhere; the sample as a whole holds those more often.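 Plates (96-well) were seeded with cells, treated with compound at one concentration, and incubated for 48 hours before percent growth was determined.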 Unmarked numbers belong to inactive results. Active and inactive are the calls of the source. How the source made its calls: active means growth percent below 10; inactive means the rest.

Among the test systems are HCT-15 colon; HT29 colon; SNB-75 CNS; SNB-19 CNS; U251 CNS; PC-3 prostate; SK-MEL-5 melanoma; UACC-62 melanoma; LOX IMVI melanoma; SK-MEL-28 melanoma.
Holding throughout (experiment): NCI-60 one-dose screen, 48 h (100 = growth as untreated, 0 = no growth, -100 = all killed)
Holding throughout (conditions): 10 µM

As to `O=C(c1ccc(Cl)cc1)c1no[n+]([O-])c1C(=O)c1ccc(Cl)cc1`, the growth in the assay on HCT-15 colon was 95.7%; in the assay on HT29 colon it was 67.3%; with SNB-75 CNS, 97.9%; in the assay on SNB-19 CNS, 115%; with U251 CNS, 104%; in the assay on PC-3 prostate it was 92.9%. Moreover, the growth was 98.3% with SK-MEL-5 melanoma, 118% in the assay on UACC-62 melanoma, -74.2% (active) in the assay on LOX IMVI melanoma and 117% with SK-MEL-28 melanoma.

Take `O=c1[nH]c(=O)n(C2C[C@@H](O)[C@@H](CO)O2)cc1F` (stereo not given in full): the growth with HCT-15 colon is 39%; with HT29 colon, 27.2%; in the assay on SNB-75 CNS it was 20.3%; with SNB-19 CNS, 41.6%; in the assay on U251 CNS, 34.2%; in the assay on PC-3 prostate, 44%. For the same compound, the growth in the assay on SK-MEL-5 melanoma is -69% (active); in the assay on UACC-62 melanoma it was 13.9%; in the assay with LOX IMVI melanoma, 14.1%; with SK-MEL-28 melanoma, 37.9%.

For the compound `NC(N)=NS(=O)(=O)c1ccc(Nc2ccc3nnc(-c4ccncc4)n3n2)cc1`, the growth with HCT-15 colon was 100%; in the assay on HT29 colon, 104%; in the assay on SNB-75 CNS, 90.4%; in the assay on SNB-19 CNS, 94.3%; with U251 CNS, 104%; in the assay on PC-3 prostate it was 107%. Also, the growth in the assay with SK-MEL-5 melanoma is 98.3%; in the assay with UACC-62 melanoma, 97.1%; in the assay with LOX IMVI melanoma, 97.2%; with SK-MEL-28 melanoma, 107%.

As for `COc1ccc(C(C)=O)cc1N1C(=O)C2C(C1=O)C1(c3ccccc3)C(=O)C2(c2ccccc2)C(c2ccc(C)cc2)=C1c1ccc(C)cc1` (stereo not given), the growth is 25.3% in the assay with HCT-15 colon; 21.4% in the assay with HT29 colon; 57.3% with SNB-75 CNS; 29.7% in the assay on SNB-19 CNS; 14.8% with U251 CNS; 12.6% in the assay on PC-3 prostate. In addition, the growth was -29.1% (active) in the assay on SK-MEL-5 melanoma, -70.9% (active) in the assay with UACC-62 melanoma, 7.38% (active) with LOX IMVI melanoma and 37.6% in the assay on SK-MEL-28 melanoma.

Take `COc1ccc(-c2nc(SCC(=O)c3ccc(Br)cc3)[nH]c(=O)c2C#N)cc1`: the growth in the assay with HCT-15 colon was 112%; with HT29 colon, 101%; with SNB-75 CNS it was 103%; in the assay on SNB-19 CNS, 109%; with U251 CNS it was 109%; with PC-3 prostate, 95.1%. Besides, the growth in the assay on SK-MEL-5 melanoma was 110%; with UACC-62 melanoma, 104%; in the assay on LOX IMVI melanoma, 102%; with SK-MEL-28 melanoma, 115%.

For the compound `O=NN(CC(=O)N/N=C/C=C\c1ccccc1)CC(=O)N/N=C/C=C/c1ccccc1`, the growth was 94% in the assay with HCT-15 colon; 110% in the assay on HT29 colon; 72.9% in the assay on SNB-75 CNS; 92.5% in the assay on SNB-19 CNS; 89% in the assay with U251 CNS; 85.2% in the assay with PC-3 prostate. The growth in the assay on SK-MEL-5 melanoma is 84.9%; with UACC-62 melanoma, 101%; with LOX IMVI melanoma it was 87.6%; in the assay with SK-MEL-28 melanoma it was 99.4%.

Consider `COc1cc2ccnc(C=O)c2cc1OC`, for which the growth with HCT-15 colon was 27.9%; with HT29 colon, 20.9%; in the assay on SNB-75 CNS, 76.7%; in the assay with SNB-19 CNS it was 88.3%; in the assay on U251 CNS, 91%; in the assay with PC-3 prostate, 90.7%. Further, the growth in the assay on SK-MEL-5 melanoma was 60.6%; with UACC-62 melanoma it was 74%; in the assay with LOX IMVI melanoma, 41.8%; in the assay with SK-MEL-28 melanoma it was 79.5%.

As for `COCCNCC(O)Cn1c2ccc(Cl)cc2c2cc(Cl)ccc21` (stereo not given), the growth in the assay on HCT-15 colon is -54.1% (active); with HT29 colon, -15.5% (active); with SNB-75 CNS, 40.7%; in the assay with SNB-19 CNS, 24%; with U251 CNS, -5.49% (active); in the assay with PC-3 prostate, 8.25% (active). In addition, the growth in the assay on SK-MEL-5 melanoma is -96.1% (active); in the assay on UACC-62 melanoma, -73.3% (active); in the assay on LOX IMVI melanoma, -31.4% (active); in the assay with SK-MEL-28 melanoma, -26.3% (active).

On to `CCCCCC(CCC)COC(=O)c1ccc(OC)cc1` (stereo not given), for which the growth in the assay on HCT-15 colon is 99%; in the assay on HT29 colon, 101%; in the assay with SNB-75 CNS, 89.2%; with SNB-19 CNS it was 112%; in the assay with U251 CNS, 96%; with PC-3 prostate it was 84.1%. For the same compound, the growth is 104% in the assay on SK-MEL-5 melanoma, 104% in the assay with UACC-62 melanoma, 94.5% with LOX IMVI melanoma and 110% in the assay with SK-MEL-28 melanoma.

`CC1(C)CC(=O)c2c(nc3ccc(Cl)cc3c2-c2ccccc2)C1`: the growth is 81.3% with HCT-15 colon; 98.6% in the assay on HT29 colon; 95.7% in the assay on SNB-75 CNS; 90% in the assay on SNB-19 CNS; 102% with U251 CNS; 48.7% in the assay with PC-3 prostate. Also, the growth in the assay on SK-MEL-5 melanoma was 73%; with UACC-62 melanoma it was 75.3%; in the assay on LOX IMVI melanoma, 93.4%; in the assay with SK-MEL-28 melanoma, 174%.

On to `O=C(COCc1c(-c2ccccc2)no[n+]1[O-])Nc1nc(-c2ccc(Cl)cc2)cs1`, for which the growth in the assay on HCT-15 colon was 103%; with HT29 colon it was 105%; in the assay on SNB-75 CNS it was 98.6%; with SNB-19 CNS, 107%; in the assay with U251 CNS, 103%; with PC-3 prostate, 95.7%. For the same compound, the growth in the assay on SK-MEL-5 melanoma was 95.6%; with UACC-62 melanoma it was 99.6%; with LOX IMVI melanoma, 95.8%; in the assay on SK-MEL-28 melanoma, 111%.

In the case of `COc1cc(C2C=C(c3ccc(Cl)cc3)N=C3SC(C)=CN32)cc(OC)c1OC` (stereo not given), the growth in the assay on HCT-15 colon was 84.7%; with HT29 colon, 79.1%; in the assay on SNB-75 CNS, 81.8%; in the assay with SNB-19 CNS, 91.5%; with U251 CNS, 85.1%; in the assay with PC-3 prostate it was 89.2%. In addition, the growth in the assay on SK-MEL-5 melanoma was 91.9%; with UACC-62 melanoma, 85.5%; in the assay with LOX IMVI melanoma, 96.8%; in the assay with SK-MEL-28 melanoma it was 105%.

For the compound `NC1CCC(Nc2nc(NCc3cc(Cl)ccc3O)c3ncn(C4CCCC4)c3n2)CC1` (stereo not given), the growth with HCT-15 colon was -10.1% (active); in the assay with HT29 colon it was -16.9% (active); in the assay with SNB-75 CNS, -85.8% (active); in the assay with SNB-19 CNS it was 9.87% (active); with U251 CNS, -22.8% (active); in the assay with PC-3 prostate, -8.24% (active). For the same compound, the growth with SK-MEL-5 melanoma was -93.7% (active); in the assay on UACC-62 melanoma, -58.8% (active); with LOX IMVI melanoma, -73.7% (active); in the assay on SK-MEL-28 melanoma it was -44.7% (active).

For `COc1cc(CSc2nc3ccc(Cl)cc3c(=O)n2Cc2ccccc2)cc(OC)c1OC`, the growth is 24.9% with HCT-15 colon; 11.7% in the assay with HT29 colon; -34.5% (active) in the assay on SNB-75 CNS; 61.1% in the assay with SNB-19 CNS; 32.8% in the assay on U251 CNS; 55.1% in the assay on PC-3 prostate. In addition, the growth was 25.7% in the assay with SK-MEL-5 melanoma, 16.2% in the assay with UACC-62 melanoma, 39.3% with LOX IMVI melanoma and 43.7% in the assay on SK-MEL-28 melanoma.
